Screens (PubChem BioAssay)
In the library only some 4.2% were active in any assay of this set; here they are far more common.
Wnt bcat act: Wnt/beta-catenin pathway activation. Wnt/beta-catenin reporter cell assay, activator, plate reader. activation, % at 9.35 µM. 300,000 tested, 1.2% active; in the data active means activation above about 30%, passing the limit was not always enough; inconclusive means no clear call, values can overlap the other calls;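 further: 0% = neutral control wells and 100% = positive control wells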
hgDAF12 agonist: hgDAF-12 agonism, primary luciferase screen; HEK293 GAL4-hgDAF12 UAS-luciferase reporter, agonist luminescence; normalized to butyrate control; activation, % at 6.8 µM; 370,000 tested, 1.8% active; AID 687014;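 active means activation above a cutoff set at the mean of all screened compounds plus 3 SD, cut at about 10% in these data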;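 further: 0% = DMSO wells and 100% = sodium butyrate wells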
hcDAF-12 act: activates DAF-12 receptor from parasite H. contortus | activation, % at 6.8 µM | 370,000 tested, 1.4% active | HEK293 hcDAF-12 lit1-tk-luc reporter, luminescence; 0% DMSO, 100% Δ7-dafachronic acid;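 active means activation above the mean of all tested compounds plus 3 SD, cut at about 5.5% in these data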;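 further: 100% = response to 3 µM Δ7-dafachronic acid high control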
ssDAF-12 act: S. stercoralis DAF-12 activation, primary screen; 370,000 tested, 1% active; AID 652126; HEK293 ssDAF-12/GRIP1 lit1-tk-luc reporter, luminescence; % of 3 µM dafachronic acid response; activation, % at 6.8 µM;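 active means activation above the mean over all tested compounds plus 3 SD, cut at about 0.9% in these data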;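 further: 0% = DMSO-only wells and 100% = 3 µM delta7-dafachronic acid wells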
DAX1 inh: inhibitors of DAX1 repression of SF-1 activated StAR promoter. HEK293T StAR-luciferase reporter, SF-1/DAX-1 repression relief. 370,000 tested, 1.1% active. AID 652010. inhibition, % at 6.8 µM;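 active means inhibition above the mean over all tested compounds plus 3 SD, cut at about 3.6% in these data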;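 further: 0% = DAX-1 cells with DMSO and 100% = cells lacking DAX-1 with DMSO; higher inhibition means more luminescence from relief of DAX-1 repression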
esBAF inh: blocks esBAF chromatin remodeling in mouse ES cells; 350,000 tested, 2% active; Bmi1-luciferase knock-in reporter, 24 h; 100% = twice the neutral-well signal; reporter increase, % at 12.5 µM; in the data active means activation above about 40%; inconclusive means no clear call, values can overlap the other calls;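 further: 0% = median of the plate's neutral control wells and 100% = double that signal; a rise in the Bmi1 reporter signal indicates esBAF inhibition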
* marks the source's active call; other numbers are inactive results; ? = inconclusive; · = no result shown.

SMILES | Wnt bcat act | hgDAF12 agonist | hcDAF-12 act | ssDAF-12 act | DAX1 inh | esBAF inh
CCCNC(=O)C[C@@H]1CC[C@H]2[C@@H](COC[C@@H](O)CN2C(=O)Nc2c(C)noc2C)O1 | · | · | · | · | · | -2.3
COCc1nnc(NC(=O)c2sc3ccccc3c2Cl)s1 | ? | 2.6 | 2.1 | -1.1 | 1.3 | 50.8*
CCc1ccc(NC(=O)C2C3/C=C\CCCCC32)cc1 (stereo unspecified) | · | 4.0 | 3.3 | -0.8 | -0.4 | 60.8*
O=C(OCCc1cc2ccccc2c(=O)o1)c1cccs1 | -0.2 | 2.1 | 0.4 | -0.9 | -0.5 | 74.6*
c1ccc(-c2nnc(-c3ccccc3)nn2)cc1 | 50.3* | 8.6 | 5.4 | 1.0* | 1.1 | ·
COc1ccc(C(=O)Nc2ccc(NC(=O)c3ccco3)cc2)cc1 | 0.4 | -2.3 | -3.8 | -1.4 | -0.3 | -3.3
S=C(NCc1ccccn1)Nc1ccc(Cl)cc1Cl | · | 0.4 | 1.2 | -0.8 | 0.1 | 49.4*
COc1ccccc1Nc1nc2ccccc2n1C | 14.2 | 9.6 | 2.6 | -1.1 | 3.1 | 64.6*
O=C(NC1CCCC1)c1cc2ccccc2o1 | 27.3 | 3.6 | 1.2 | -0.6 | 2.0 | ·
CC(C)=CC(=O)NCCc1ccccc1 | · | 11.3* | 2.1 | -0.8 | 2.3 | 9.5
COC(=O)c1ccc(N=NN2CCCCCC2)cc1 | -0.4 | 9.7 | 0.1 | -0.5 | 2.7 | ·
Cc1cc(Cl)ccc1OCC(=O)N1CCN(c2ncccn2)CC1 | -2.2 | -0.9 | -0.3 | -1.8 | 0.0 | ·
CCCC(=O)Nc1ccc2c(c1)C(=O)N(C)C[C@H](OC)[C@@H](C)CN(C(=O)CC)[C@H](C)CO2 | · | · | · | · | · | -1.3
CCCC(=O)Nc1ccc2c(c1)OC[C@@H](C)N(C(=O)c1ccccn1)C[C@@H](C)[C@@H](OC)CN(C)C2=O | · | · | · | · | · | -2.5
O=C(CCN1C(=O)C2C3CCC(C3)C2C1=O)Nc1ccccc1C(F)(F)F (stereo unspecified) | -1.4 | 3.8 | -0.5 | 6.0* | -0.4 | 0.0
CC(=O)n1nc(-c2ccco2)nc1SCc1ccccc1 | · | · | · | · | · | 55.1*
O=C(NC1CCCCC1)N[C@H]1CC[C@@H](CC(=O)N2CCOCC2)O[C@@H]1CO | · | · | · | · | · | -3.8
CCC(=O)Nc1ccc2c(c1)C(=O)N(C)[C@H]1CC[C@@H](CC(=O)NCc3ccccc3Cl)O[C@H]1CO2 | · | · | · | · | · | 6.0
COc1ccc(OCC(=O)Nc2nccs2)cc1 | 17.5 | 8.5 | 6.1* | 0.0 | 3.1 | -43.1
CN(C)S(=O)(=O)c1ccc(C(=O)Nc2nc3ccccc3[nH]2)cc1 | 13.4 | 7.9 | 1.3 | -1.4 | 2.7 | 65.7*
C[C@@H]1CCCCO[C@@H](CN(C)CC2CCCCC2)[C@@H](C)CN([C@@H](C)CO)C(=O)c2cc(NS(=O)(=O)c3cn(C)cn3)ccc2O1 | · | · | · | · | · | -0.2
C[C@H]1CN([C@@H](C)CO)C(=O)c2cc(C#CC3CC3)cnc2O[C@@H]1CN(C)C(=O)c1ccc(F)cc1 | · | · | · | · | · | -4.3
Cc1ccc(-n2ncc3c(=O)n(CC#N)cnc32)cc1C | 3.3 | 1.3 | 0.7 | -0.6 | 0.5 | 16.3
COc1cc(SC)ccc1C(=O)Nc1ccncc1 | 27.0 | 3.7 | -1.7 | -1.2 | -0.8 | ·
Nc1ccc(/C=C/C(=O)c2cccs2)cc1 | 17.9 | 7.6 | 0.5 | -0.5 | 0.5 | 68.2*
SMILES | Wnt bcat act | hgDAF12 agonist | hcDAF-12 act | ssDAF-12 act | DAX1 inh | esBAF inh
O=C(NC(c1ccc(F)cc1)c1ccc2ccccc2n1)C1CCN(Cc2ccc3ccccc3n2)CC1 (stereo unspecified) | -2.4 | 1.3 | 1.0 | -0.7 | -0.8 | -9.7
COCC(=O)N(C)C[C@@H]1Oc2ncc(C#C[C@@H](C)O)cc2C(=O)N([C@@H](C)CO)C[C@H]1C | · | · | · | · | · | 3.3
C[C@@H]1CN([C@H](C)CO)C(=O)Cc2cc(NC(=O)C3CC3)ccc2O[C@H]1CN(C)CC1CCCCC1 | · | · | · | · | · | -0.7
O=C(NCCc1cccs1)C1CC(c2c(Cl)cccc2Cl)=NO1 (stereo unspecified) | 6.3 | 2.3 | -0.1 | -0.9 | -1.0 | 80.1*
CC(OC(=O)/C=C/c1ccc2ccccc2n1)C(=O)N(C)c1ccccc1 (stereo unspecified) | -26.1 | -0.7 | 0.2 | -1.1 | -1.0 | 46.8*
O=C(Nc1ccccc1)c1ccc2snnc2c1 | 13.0 | 4.7 | -1.9 | -1.0 | -0.3 | ·
COc1cc(OC)cc(C(=O)OCC(=O)NCc2ccco2)c1 | 47.3* | -0.7 | 1.5 | -0.7 | -1.4 | -4.3
O=c1oc(-c2cccs2)nc2sc3c(c12)CCC3 | · | -0.3 | 1.3 | -1.4 | 0.4 | 46.2*
COc1ccc(CN(C)C[C@@H]2Oc3ccc(NS(=O)(=O)c4c(C)noc4C)cc3CC(=O)N([C@@H](C)CO)C[C@H]2C)cc1 | · | · | · | · | · | -4.4
C[C@H]1CN([C@@H](C)CO)C(=O)c2cc(NS(=O)(=O)c3ccc(F)cc3)ccc2O[C@H]1CN(C)CC1CCCCC1 | · | · | · | · | · | -0.7
Fc1ccc(-c2csc(N3CCC(c4ccccc4)C3)n2)cc1 (stereo unspecified) | 3.9 | 7.3 | 1.4 | -0.8 | 1.4 | 50.3*
Cc1ccccc1S(=O)(=O)N1CC[C@@H]2[C@@H](CO)Nc3ccc(-c4ccc(C#N)cc4)cc3[C@@H]21 | · | · | · | · | · | -18.7
N=c1oc2ccccc2cc1C(=O)Nc1cccc(F)c1 | 15.2 | 5.3 | 1.7 | -0.5 | 0.8 | -2.2
COc1ccc(C(=O)/C=C/c2ccccc2)c(O)c1 | -0.1 | 8.2 | 0.8 | -1.0 | 0.6 | 27.4
COc1ccccc1C#Cc1ccc2c(c1)O[C@@H](CN(C)Cc1ccccc1)[C@H](C)CN([C@@H](C)CO)S2(=O)=O | · | · | · | · | · | -1.1
CCOC(=O)c1c(CN2CCC(C)CC2)n(C)c2cc(Br)c(OC)cc12 | 40.4* | -1.7 | 0.7 | -1.5 | 0.1 | ·
CCOC(=O)C1CCCN(C(=O)CSCc2ccccc2)C1 (stereo unspecified) | -1.3 | 3.6 | -0.7 | -1.4 | 0.9 | 48.1*
Cc1cccc(S(=O)(=O)N2C[C@H]3[C@@H](c4ccccc42)[C@@H](CO)N3C(=O)c2ccccc2)c1 | · | · | · | · | · | -3.7
CCOC(=O)c1cc(-c2ccccc2C)nn1Cc1cc(C)no1 | 14.7 | 3.3 | 0.9 | -0.6 | 0.2 | 46.3*
Cc1ccc(S(=O)(=O)N(C)C[C@@H]2OCCCC[C@@H](C)Oc3ccc(NC(=O)NC4CCCCC4)cc3C(=O)N([C@H](C)CO)C[C@H]2C)cc1 | · | · | · | · | · | 5.7
CCN(Cc1nc(-c2cccc(Cl)c2)no1)CC1CCCO1 (stereo unspecified) | 1.2 | 1.2 | -0.4 | -1.1 | 0.2 | 7.6
COc1ccccc1NC(=O)N(C)C[C@@H]1OCc2cn(nn2)CCCC(=O)N([C@@H](C)CO)C[C@H]1C | -1.0 | -1.1 | 2.1 | 0.9* | 1.3 | -2.1
O=C1N/C(=C/c2ccsc2)C(=O)N1c1ccccc1 | 7.6 | 11.8* | 0.1 | -0.7 | 0.4 | ·
CCCN1C[C@H](C)[C@@H](OC)CN(C)C(=O)c2cc(NC(=O)CC)ccc2OC[C@H]1C | · | · | · | · | · | -2.6
CN(C)/C=N/c1ncc(C(=O)c2ccccc2)s1 | · | 6.9 | 1.5 | -0.6 | 1.5 | ·
NC(=O)c1ccccc1NC(=O)Nc1cccc2ccccc12 | -1.1 | 0.9 | -0.8 | -1.2 | -1.1 | ·
Cc1c(Cl)cccc1N1C(=O)CC(N(O)c2ccccc2)C1=O (stereo unspecified) | · | -0.7 | -1.8 | -1.3 | -0.7 | 60.4*
